The panel holds about 83,000 compounds, 20% with a hit somewhere; the sample as a whole holds those more often.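 96-well plates, one dose, 48 hours. Percent growth reported; active if below 10.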 The source made the active and inactive calls.
The molecules below were run on MDA-MB-468 breast (assay: NCI-60 one-dose screen, 48 h (100 = growth as untreated, 0 = no growth, -100 = all killed)). Settings: 10 µM unless noted.

SMILES | growth
O=C(Oc1cccnc1)c1ccsc1Nc1ccnc(C(F)(F)F)c1 | 17% (inactive)
C=CCC(OC(C)=O)c1ccc(C(C)C)cc1 (stereo not given) | 105% (inactive)
CC(C)CCSc1nc(N)nc2nc[nH]c12 | 103% (inactive)
Cc1cc(=O)cc(C)n1-c1ccccc1 | 100% (inactive)
Nc1nonc1-c1nc2ccccc2n1Cc1ccc(F)cc1 | 23.6% (inactive)
CC1(C)[C@@H](O[C@@H]2OC[C@@H](O[C@@H]3O[C@H](CO)[C@@H](O)[C@H](O)[C@H]3O[C@@H]3OC[C@@H](O)[C@H](O)[C@H]3O)[C@H](O)[C@H]2O[C@@H]2O[C@H](CO)[C@@H](O)[C@H](O)[C@H]2O)CC[C@]2(C)[C@H]3CC[C@]45OC[C@@]6(CC[C@](C)(C=O)C[C@H]64)[C@H](O)C[C@@]5(C)[C@]3(C)CC[C@@H]12 | -71.2% (active)
CCN1CCN(c2cc(C)nc(N(CCCNc3ccnc4cc(Cl)ccc34)Cc3ccc4c(c3)OCO4)n2)CC1 | -55.5% (active)
CN(C)CCCC1(c2ccc(F)cc2)OCc2cc(-c3cncc4ccccc34)ccc21 (stereo not given) | -4.62% (active)
CN(C)CCn1c(=O)c2c3cc4c(cc3n(CCN(C)C)c2c2ccc(Cl)cc21)OCO4 | 41% (inactive)
NC(N)=N/N=C/c1ccccc1 | 94.2% (inactive)
CC(=O)CC/C=C(\C)[C@H](O)[C@H](C)C(=O)O[C@H]1C[C@H](C)C=C2C=C[C@@]3(C)O[C@@H](O)CC(=O)[C@]3(C)[C@H]21 | -65.4% (active)
CC(C)(C)OC(=O)N1CCN(c2ccc(N)cc2)C(=O)C1 | 111% (inactive)
CC1=NN(c2ccc(Cl)cc2)CC1(C)N=O (stereo not given) | 7.84% (active)
COc1nc(OC)nc(-c2cc(-c3cc(OC)c(OC)c(OC)c3)no2)n1 | 104% (inactive)
CCCC(=O)Nc1ccccc1C(=O)O | 106% (inactive)
Cc1csc2ccc(Cl)cc12 | 96.8% (inactive)
COc1ccc(-c2nnc(SCc3ccc(O)c4ncccc34)o2)cc1 | 51.2% (inactive)
CCCCCCN=C(N)CCCCCCCCCCC(N)=NCCCCCC | -8.12% (active)
COc1ccc(NC(=O)C(=O)c2c[nH]c3ccc(F)cc23)cc1 | 95.3% (inactive)
O=C1c2cc3c(cc2-c2c1c1cc(F)c(F)cc1c(=O)n2C[C@H](O)CO)OCO3 | -57.2% (active)

SMILES | growth
O=C1C(Cl)C(c2ccccc2Cl)N1n1cnnc1 (stereo not given) | 106% (inactive)
COc1ccc(CN2c3ccccc3CCc3ccccc32)cc1F | 4.48% (active)
Cc1ccc(/C=C/C(=O)c2ccc(F)cc2)s1 | 42.2% (inactive)
CCc1cc(O)ccc1Nc1cc(-c2ccc(-n3cccn3)cc2)[nH]n1 | 58.8% (inactive)
Nc1ccc2cc(S(=O)(=O)O)cc(O)c2c1N=Nc1ccc(F)cc1 | 118% (inactive)
N[C@@H]1CCC[C@H]1NCCCCN1C(=O)c2cccc3cccc(c23)C1=O | 53.9% (inactive)
O=C1/C(=C/c2ccc(F)cc2)Cc2ccccc21 | 96% (inactive)
Brc1ccc(Cn2nnnc2-c2ccn(-c3ccccc3)n2)cc1 | 71.5% (inactive)
CCCN1C(=O)N(CCC)C2C1NN=c1s/c(=C3\C(=O)N(C(C)C)c4ccccc43)c(=O)n12 (stereo not given) | 35.7% (inactive)
O=C1c2c(c3c4cc(Br)ccc4[nH]c3c3ccc4ccccc4c23)C(=O)N1CCN1CCCCC1 | 15% (inactive)
Fc1cccc(Oc2ccc(Nc3ncnc4ccc(OCCCN5CCOCC5)cc34)cc2Cl)c1 | -14.1% (active)
CCCCn1c(=O)c(/C=C/C(=O)/C=C/c2ccc(O)c(OC)c2)cc2ccc(Cl)cc21 | 15% (inactive)
NC(CCl)=NCC12CC3CC(CC(C3)C1)C2 | -31.3% (active)
O=C1NC(=O)C2(CCCC2C(=O)O)N1 (stereo not given) | 107% (inactive)
COc1ccc(-c2[nH][nH]c(=O)c2-c2nc3ccccc3s2)cc1 | 119% (inactive)
Cn1cc(-c2csc(-c3cn(CCCN4CCOCC4)c4ccc(F)cc34)n2)c2cccnc21 | 49.3% (inactive)
Cn1c(N)c(N=Nc2ccc(S(=O)(=O)Nc3nccs3)cc2)c(=O)n(C)c1=O | 116% (inactive)
Cc1ccc(Oc2nc3ccccc3cc2-c2nnc(Cn3c(COc4ccccc4)nc4ccccc43)o2)cc1 | 92.1% (inactive)
COC1C/C(=N\O)C2OC(c3ccccc3)OCC2O1 (stereo not given) | 105% (inactive)
C=C(C)[C@@H]1CC[C@]2(C(N)=O)CC[C@]3(C)[C@H](CC[C@@H]4[C@@]5(C)C/C(=C/c6cccnc6)C(=O)C(C)(C)[C@@H]5CC[C@]43C)[C@@H]12 | 14.5% [100 µM] (inactive)

— PubChem BioAssay (NCI)
